Measured values taken from the supplement of paper PMC7724964.

T1: IRS1 157-267 IRS (domain begin residue: 157, domain end residue: 267), P35568
T1 chain: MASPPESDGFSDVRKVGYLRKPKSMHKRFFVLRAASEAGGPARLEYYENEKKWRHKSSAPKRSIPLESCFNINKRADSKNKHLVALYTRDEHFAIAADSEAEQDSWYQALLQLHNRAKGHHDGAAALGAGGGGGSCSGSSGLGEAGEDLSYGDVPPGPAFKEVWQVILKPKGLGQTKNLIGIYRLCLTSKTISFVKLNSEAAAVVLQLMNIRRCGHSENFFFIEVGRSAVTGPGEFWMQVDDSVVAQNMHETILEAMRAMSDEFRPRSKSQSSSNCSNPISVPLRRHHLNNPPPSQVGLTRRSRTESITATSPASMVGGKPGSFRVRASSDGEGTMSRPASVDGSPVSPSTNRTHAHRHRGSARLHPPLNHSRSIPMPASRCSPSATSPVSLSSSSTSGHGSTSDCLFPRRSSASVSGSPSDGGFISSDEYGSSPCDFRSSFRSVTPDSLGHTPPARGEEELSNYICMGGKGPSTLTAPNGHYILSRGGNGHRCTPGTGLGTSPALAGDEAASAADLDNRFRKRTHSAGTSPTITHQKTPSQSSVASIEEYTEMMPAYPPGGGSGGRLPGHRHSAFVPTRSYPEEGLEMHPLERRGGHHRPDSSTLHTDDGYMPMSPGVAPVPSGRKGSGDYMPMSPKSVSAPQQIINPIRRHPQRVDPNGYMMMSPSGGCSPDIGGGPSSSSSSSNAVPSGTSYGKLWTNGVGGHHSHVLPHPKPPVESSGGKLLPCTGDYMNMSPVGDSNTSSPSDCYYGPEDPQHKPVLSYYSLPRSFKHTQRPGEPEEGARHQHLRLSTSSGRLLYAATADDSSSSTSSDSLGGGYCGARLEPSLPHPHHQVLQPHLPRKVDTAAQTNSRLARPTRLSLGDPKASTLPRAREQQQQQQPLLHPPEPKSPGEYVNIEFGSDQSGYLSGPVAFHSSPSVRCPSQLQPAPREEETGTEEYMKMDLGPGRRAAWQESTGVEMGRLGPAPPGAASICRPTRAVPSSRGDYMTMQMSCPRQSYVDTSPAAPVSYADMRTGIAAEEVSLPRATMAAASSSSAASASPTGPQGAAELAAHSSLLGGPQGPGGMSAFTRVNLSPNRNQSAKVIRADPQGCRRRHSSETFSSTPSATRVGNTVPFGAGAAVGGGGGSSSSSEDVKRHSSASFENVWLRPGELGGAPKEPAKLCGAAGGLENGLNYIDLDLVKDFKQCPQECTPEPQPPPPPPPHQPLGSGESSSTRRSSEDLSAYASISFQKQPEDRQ

T2: LBR 1-67 LBR_tudor (domain begin residue: 1, domain end residue: 67), Q14739
T2 chain: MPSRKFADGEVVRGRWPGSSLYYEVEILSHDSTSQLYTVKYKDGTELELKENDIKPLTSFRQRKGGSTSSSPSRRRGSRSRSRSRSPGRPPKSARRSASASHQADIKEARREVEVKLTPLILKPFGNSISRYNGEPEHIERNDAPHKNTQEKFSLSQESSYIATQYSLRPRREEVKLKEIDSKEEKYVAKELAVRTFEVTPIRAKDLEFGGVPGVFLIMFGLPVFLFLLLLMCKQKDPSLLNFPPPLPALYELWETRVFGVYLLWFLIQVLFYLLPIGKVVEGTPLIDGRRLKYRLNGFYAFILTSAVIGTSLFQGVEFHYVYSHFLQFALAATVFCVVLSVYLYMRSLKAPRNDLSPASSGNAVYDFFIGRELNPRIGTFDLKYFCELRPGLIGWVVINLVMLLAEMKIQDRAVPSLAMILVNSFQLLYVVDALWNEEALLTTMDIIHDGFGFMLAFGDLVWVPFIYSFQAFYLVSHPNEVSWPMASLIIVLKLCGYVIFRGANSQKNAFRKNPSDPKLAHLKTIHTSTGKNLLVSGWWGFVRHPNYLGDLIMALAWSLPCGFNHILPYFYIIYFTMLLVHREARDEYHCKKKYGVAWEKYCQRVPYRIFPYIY

T3: ZGPAT 120-268 zf-CCCH+TUDOR (domain begin residue: 120, domain end residue: 268), Q8N5A5
T3 chain: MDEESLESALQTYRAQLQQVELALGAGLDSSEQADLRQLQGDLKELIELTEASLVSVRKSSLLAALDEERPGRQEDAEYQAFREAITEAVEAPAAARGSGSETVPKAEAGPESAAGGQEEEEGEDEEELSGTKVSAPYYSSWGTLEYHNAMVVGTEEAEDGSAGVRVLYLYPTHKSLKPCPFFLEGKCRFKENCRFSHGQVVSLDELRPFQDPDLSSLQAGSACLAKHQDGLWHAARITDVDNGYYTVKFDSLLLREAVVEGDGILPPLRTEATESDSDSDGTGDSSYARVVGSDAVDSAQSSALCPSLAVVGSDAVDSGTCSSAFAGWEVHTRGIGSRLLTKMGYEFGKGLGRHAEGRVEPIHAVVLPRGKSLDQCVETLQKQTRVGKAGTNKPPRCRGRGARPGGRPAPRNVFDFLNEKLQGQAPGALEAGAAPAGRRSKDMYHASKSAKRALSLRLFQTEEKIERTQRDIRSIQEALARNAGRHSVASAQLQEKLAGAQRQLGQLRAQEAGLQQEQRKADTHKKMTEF


target: KDM6A 1-520 TPR_8 (domain begin residue: 1, domain end residue: 520), O15550; experiment: phage ELISA signal ratio (GST-PRM binding over GST background); higher = stronger binding of peptide-phage to the PRM
How it was run: (§1)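 Human peptide recognition domains were expressed in 96-well plates as fusions to the C-terminus of glutathione S-transferase (GST) and selected against an M13 phage library displaying randomized hexadecapeptides, cysteine-free and glycine-flanked, on the gene-8 major coat protein. Five selection rounds were run, and approximately 48 individual clones from rounds 4 and 5 were tested by phage ELISA. Each value is the ELISA signal on the GST-domain fusion divided by the signal on GST alone. Positive clones were sequenced.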

Chain of KDM6A 1-520 TPR_8 (domain begin residue: 1, domain end residue: 520), O15550 (O15550 whole entry, the tested form may be a part): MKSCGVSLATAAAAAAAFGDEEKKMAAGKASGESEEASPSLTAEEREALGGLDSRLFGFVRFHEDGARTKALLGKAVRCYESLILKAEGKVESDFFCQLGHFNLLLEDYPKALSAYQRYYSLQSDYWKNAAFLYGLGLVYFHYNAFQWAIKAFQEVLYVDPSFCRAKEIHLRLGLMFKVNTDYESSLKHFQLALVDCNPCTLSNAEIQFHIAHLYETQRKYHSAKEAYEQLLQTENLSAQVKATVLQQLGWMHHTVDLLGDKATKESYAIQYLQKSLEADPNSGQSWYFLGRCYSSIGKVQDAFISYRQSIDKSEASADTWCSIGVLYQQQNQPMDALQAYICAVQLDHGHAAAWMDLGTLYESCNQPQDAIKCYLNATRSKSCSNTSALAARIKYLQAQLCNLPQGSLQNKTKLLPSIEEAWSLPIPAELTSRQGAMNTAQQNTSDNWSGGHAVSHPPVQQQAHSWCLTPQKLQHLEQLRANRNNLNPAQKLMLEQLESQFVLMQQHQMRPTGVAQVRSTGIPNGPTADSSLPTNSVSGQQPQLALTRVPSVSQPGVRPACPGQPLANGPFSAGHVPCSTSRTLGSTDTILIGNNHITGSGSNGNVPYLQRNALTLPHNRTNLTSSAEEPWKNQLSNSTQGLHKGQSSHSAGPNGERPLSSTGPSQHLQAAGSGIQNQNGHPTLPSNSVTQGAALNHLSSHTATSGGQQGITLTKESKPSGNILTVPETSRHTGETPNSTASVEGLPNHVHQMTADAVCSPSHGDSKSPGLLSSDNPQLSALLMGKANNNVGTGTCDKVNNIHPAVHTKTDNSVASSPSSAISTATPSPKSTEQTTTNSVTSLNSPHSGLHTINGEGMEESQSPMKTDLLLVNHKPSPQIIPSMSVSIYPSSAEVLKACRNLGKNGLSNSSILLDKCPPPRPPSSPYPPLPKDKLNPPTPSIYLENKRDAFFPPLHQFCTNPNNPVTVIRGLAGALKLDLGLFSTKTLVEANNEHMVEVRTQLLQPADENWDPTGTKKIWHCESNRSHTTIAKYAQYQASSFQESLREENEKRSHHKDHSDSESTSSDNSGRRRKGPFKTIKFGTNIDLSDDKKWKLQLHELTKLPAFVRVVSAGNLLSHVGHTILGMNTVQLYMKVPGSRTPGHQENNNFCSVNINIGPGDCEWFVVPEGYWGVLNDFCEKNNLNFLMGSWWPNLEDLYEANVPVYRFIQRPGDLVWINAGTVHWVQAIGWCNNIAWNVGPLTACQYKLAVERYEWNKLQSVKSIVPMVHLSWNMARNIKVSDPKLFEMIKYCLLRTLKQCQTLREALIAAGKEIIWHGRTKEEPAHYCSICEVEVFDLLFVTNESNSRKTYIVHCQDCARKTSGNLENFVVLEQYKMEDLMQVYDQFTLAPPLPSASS

Binder | phage ELISA signal ratio
MDMIWDQILPDQFLSK | 6.37
NYIEHMYDSMMYGSMT | 8.78
YHWDNLLEPTIQTYMG | 7.69
WSWPDLDVVQDMIVAE | 5.09
DNAMVIWHSTTELYQH | 3.82
SPNVVEYPDWFMWAIE | 7.87

target: KPNB1 1-876 IBN_N+Arm (domain begin residue: 1, domain end residue: 876), Q14974; experiment: as above
How it was run: as §1

Chain of KPNB1 1-876 IBN_N+Arm (domain begin residue: 1, domain end residue: 876), Q14974 (Q14974 whole entry): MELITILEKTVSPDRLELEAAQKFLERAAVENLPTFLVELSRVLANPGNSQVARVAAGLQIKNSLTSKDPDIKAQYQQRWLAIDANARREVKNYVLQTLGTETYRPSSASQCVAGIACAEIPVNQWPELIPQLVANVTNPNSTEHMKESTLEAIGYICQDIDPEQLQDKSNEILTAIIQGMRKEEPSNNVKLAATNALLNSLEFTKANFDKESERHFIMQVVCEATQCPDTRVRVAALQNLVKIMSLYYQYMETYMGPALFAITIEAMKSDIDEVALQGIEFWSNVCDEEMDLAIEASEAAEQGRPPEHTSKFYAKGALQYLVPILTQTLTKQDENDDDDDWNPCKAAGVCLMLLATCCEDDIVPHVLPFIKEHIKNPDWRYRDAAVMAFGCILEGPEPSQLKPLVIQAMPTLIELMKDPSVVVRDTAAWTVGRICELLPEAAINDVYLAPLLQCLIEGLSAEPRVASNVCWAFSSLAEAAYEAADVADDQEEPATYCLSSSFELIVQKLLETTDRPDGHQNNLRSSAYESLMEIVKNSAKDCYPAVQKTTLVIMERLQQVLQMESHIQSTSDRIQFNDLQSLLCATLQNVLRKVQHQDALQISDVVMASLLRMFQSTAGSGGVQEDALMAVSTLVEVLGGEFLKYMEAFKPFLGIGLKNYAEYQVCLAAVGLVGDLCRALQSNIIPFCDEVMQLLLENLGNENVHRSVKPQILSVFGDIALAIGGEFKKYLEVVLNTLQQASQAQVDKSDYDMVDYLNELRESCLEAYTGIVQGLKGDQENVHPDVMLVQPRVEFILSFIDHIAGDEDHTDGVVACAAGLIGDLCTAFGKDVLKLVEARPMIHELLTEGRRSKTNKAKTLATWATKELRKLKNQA

Binder | phage ELISA signal ratio
LDWVSMFEDNSSQFSV | 17.2
WVETSTYPEWPAVFVF | 16.3
WISFPFSDWQGDLFTF | 10.3
WQMWTPLGDLDQIYTF | 16.1
PWPQEYTTDLTSVFWF | 19.7

Target: T1, IRS1 157-267 IRS (domain begin residue: …
Experiment: as above
How it was run: as §1

Binder | phage ELISA signal ratio
GYENWIPEGYRWQDWK | 18
IWTWEYNPHYEIIHDM | 18.6
DLVDWMSATWNENPWY | 20.7
WIPADFQEWMELVAYD | 22.4

target: MAD2L1 2-205 HORMA (domain begin residue: 2, domain end residue: 205), Q13257; experiment: as above
How it was run: as §1

Chain of MAD2L1 2-205 HORMA (domain begin residue: 2, domain end residue: 205), Q13257 (Q13257 whole entry): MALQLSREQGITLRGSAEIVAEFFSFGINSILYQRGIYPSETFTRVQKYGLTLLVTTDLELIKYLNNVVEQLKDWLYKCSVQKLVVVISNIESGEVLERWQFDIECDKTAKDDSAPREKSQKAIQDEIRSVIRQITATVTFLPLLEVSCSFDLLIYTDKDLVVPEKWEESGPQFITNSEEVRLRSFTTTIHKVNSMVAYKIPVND

Binder | phage ELISA signal ratio
SGEWFKLPSFDEPRKG | 6.3

target: KMT2C 1055-1137 PHD (domain begin residue: 1055, domain end residue: 1137); experiment: as above
How it was run: as §1

Binder | phage ELISA signal ratio
DNYMESMYEAMGDPKK | 6.88
FETLEVIPGLGEFFKQ | 6.9

target: KMT2C 995-1055 PHD (domain begin residue: 995, domain end residue: 1055); experiment: as above
How it was run: as §1

Binder | phage ELISA signal ratio
VKTPVEDWKYLTFYYI | 6.07

target: HSPA9 438-651 HSP70 (domain begin residue: 438, domain end residue: 651), P38646; experiment: as above
How it was run: as §1

Chain of HSPA9 438-651 HSP70 (domain begin residue: 438, domain end residue: 651), P38646 (P38646 whole entry): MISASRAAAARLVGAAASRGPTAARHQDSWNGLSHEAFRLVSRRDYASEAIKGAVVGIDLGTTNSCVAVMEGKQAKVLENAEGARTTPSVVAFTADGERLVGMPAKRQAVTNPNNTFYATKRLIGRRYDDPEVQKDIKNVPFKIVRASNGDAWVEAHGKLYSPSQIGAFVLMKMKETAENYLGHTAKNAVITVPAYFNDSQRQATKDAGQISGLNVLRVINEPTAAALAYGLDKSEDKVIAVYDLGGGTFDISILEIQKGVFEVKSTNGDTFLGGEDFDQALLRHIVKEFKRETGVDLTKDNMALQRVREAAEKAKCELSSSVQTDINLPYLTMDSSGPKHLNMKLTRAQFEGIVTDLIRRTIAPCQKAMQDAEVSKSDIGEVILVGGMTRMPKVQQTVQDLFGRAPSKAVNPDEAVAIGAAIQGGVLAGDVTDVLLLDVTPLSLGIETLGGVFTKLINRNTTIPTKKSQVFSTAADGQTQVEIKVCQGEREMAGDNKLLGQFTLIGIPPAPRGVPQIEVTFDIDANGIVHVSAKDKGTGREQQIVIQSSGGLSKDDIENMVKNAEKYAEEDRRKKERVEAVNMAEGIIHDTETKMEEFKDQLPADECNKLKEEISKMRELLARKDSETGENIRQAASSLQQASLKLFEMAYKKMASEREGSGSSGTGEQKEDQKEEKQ

Binder | phage ELISA signal ratio
VFTFTMSWDAWEYILY | 18.4
YFTMDHDAWHYFQLYA | 20.2
DLQQWIIDFYIHSMET | 20.6
TYYLDPFAWEYLQAEY | 20.2
PYGLTAEGYERFLWLV | 28

Target: T2, LBR 1-67 LBR_tudor (domain begin …
Experiment: as above
How it was run: as §1

Binder | phage ELISA signal ratio
YNFIESMYTMEPMPMH | 3.33
PFTAFFVMMEWVQVPK | 2.52
DDVTWMWPPGGYFVNM | 4.54

target: SETD1A 2-220 RRM_1 (domain begin residue: 2, domain end residue: 220), O15047; experiment: as above
How it was run: as §1

Chain of SETD1A 2-220 RRM_1 (domain begin residue: 2, domain end residue: 220), O15047 (O15047 whole entry): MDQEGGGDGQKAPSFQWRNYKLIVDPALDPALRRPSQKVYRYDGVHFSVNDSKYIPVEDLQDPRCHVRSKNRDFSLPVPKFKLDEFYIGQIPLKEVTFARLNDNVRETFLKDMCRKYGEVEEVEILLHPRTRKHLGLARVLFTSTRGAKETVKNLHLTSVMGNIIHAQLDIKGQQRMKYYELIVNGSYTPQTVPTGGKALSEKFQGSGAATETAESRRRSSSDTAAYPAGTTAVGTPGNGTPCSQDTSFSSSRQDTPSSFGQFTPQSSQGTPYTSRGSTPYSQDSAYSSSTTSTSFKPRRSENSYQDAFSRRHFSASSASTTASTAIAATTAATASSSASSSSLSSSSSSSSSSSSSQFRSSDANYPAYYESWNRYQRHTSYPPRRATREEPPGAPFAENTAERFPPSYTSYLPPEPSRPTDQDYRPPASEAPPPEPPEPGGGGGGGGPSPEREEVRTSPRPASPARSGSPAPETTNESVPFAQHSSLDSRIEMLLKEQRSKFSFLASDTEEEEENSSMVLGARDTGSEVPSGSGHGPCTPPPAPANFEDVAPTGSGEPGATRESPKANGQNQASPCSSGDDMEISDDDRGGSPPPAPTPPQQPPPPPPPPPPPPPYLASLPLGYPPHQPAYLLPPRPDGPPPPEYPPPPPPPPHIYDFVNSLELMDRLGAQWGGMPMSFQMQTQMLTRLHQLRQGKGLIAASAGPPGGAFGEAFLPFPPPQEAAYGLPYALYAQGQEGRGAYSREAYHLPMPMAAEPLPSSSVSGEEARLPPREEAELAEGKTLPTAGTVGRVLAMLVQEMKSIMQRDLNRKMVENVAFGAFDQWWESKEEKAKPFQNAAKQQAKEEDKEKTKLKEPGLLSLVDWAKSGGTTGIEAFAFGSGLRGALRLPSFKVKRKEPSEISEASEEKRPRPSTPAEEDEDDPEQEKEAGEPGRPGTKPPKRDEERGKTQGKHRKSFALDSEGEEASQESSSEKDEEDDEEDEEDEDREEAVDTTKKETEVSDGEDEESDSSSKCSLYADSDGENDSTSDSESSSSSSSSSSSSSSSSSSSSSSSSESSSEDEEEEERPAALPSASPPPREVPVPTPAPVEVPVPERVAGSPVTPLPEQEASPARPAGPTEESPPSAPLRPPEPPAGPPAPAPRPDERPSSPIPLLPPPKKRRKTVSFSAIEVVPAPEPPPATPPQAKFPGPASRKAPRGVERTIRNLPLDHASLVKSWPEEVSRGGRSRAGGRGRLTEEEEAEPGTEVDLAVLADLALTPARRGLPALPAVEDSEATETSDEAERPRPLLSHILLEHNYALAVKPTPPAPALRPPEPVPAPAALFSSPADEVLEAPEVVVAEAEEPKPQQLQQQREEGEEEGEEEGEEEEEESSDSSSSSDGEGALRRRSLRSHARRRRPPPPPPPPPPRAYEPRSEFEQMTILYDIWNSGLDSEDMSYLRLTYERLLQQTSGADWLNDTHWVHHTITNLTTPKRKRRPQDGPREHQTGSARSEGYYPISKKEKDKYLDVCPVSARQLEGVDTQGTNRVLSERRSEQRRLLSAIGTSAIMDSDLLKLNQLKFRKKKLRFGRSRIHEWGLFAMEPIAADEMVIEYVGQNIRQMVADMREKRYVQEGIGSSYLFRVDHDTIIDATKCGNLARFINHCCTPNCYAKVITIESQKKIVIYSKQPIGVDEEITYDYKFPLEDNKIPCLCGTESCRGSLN

Binder | phage ELISA signal ratio
YNFIESMYTMEPMPMH | 4.24

Target: T3, ZGPAT 120-268 zf-CCCH+TUDOR (domain …
Experiment: as above
How it was run: as §1

Binder | phage ELISA signal ratio
YNFIESMYTMEPMPMH | 3.65

target: KARS 71-214 tRNA_anti-codon (domain begin residue: 71, domain end residue: 214), Q15046; experiment: as above
How it was run: as §1

Binder | phage ELISA signal ratio
EQWEIEWLEHFNTYWE | 17.2
